# Shown are actives, neighbours in structure and some others; about 3.7% of the full set was active somewhere.
# MITF TRPM1 HTS – MITF TRPM1 promoter activation in melanoma cells; SK-MEL-5 TRPM1-promoter luciferase, 24 h; % of positive control, neutral wells = 0; activation, % at 12.5 µM; 0.75% of 300,000 active;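 active = mean activation of at least 80% with every replicate also reaching 80%; inconclusive = mean reaches 80% but some replicate falls short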;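 also: 0% = neutral control wells and 100% = parthenolide positive control wells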
# Wnt act – activates Wnt/beta-catenin signaling in a reporter cell assay. activation, % at 9.35 µM. 1.2% of 300,000 active. activator, plate reader; in the data active = activation above about 30%, passing the limit was not always enough; inconclusive = no clear call, values can overlap the other calls;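 also: 0% = neutral control wells and 100% = positive control wells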
# esBAF inh – SWI/SNF esBAF complex inhibition | AID 602393 | mouse ES cells, Bmi1-luciferase knock-in reporter, 24 h; 100% = twice the neutral-well signal | reporter increase, % at 12.5 µM | 2% of 350,000 active; in the data active = activation above about 40%; inconclusive = no clear call, values can overlap the other calls;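 also: 0% = median of the plate's neutral control wells and 100% = double that signal; a rise in the Bmi1 reporter signal indicates esBAF inhibition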
# Ecoli rRNA inh – inhibitors of bacterial rRNA selective over humanized ribosomes; AID 720706; 1.6% of 350,000 active; E. coli WT GFP vs humanized-ribosome RFP mutants, fluorescence, 24 h; hits give low values; DMSO median 0, no signal -100; GFP signal change (wild-type ribosome), % (no concentration beside the values);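 active = significant combined selectivity score with lowered wild-type GFP, culture density cut under 30%, mutant RFP and density less affected; inactive = any of these conditions unmet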
# MLL AF4-AF9 inh – inhibitors of human MLL-AF4/AF9 interaction; P42568; AlphaScreen, biotin-AF4 peptide binding to FLAG-AF9; AID 651704; inhibition, % at 10 µM; 0.47% of 350,000 active;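 active = every replicate reaching a set inhibition limit, whatever the replicate mean, cut at about 25% in these data; inconclusive = mean inhibition reaches that limit but some replicates miss it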;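 also: 0% = plate neutral control median and 100% = total signal loss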
# Target sequence (P42568 whole entry, looked up): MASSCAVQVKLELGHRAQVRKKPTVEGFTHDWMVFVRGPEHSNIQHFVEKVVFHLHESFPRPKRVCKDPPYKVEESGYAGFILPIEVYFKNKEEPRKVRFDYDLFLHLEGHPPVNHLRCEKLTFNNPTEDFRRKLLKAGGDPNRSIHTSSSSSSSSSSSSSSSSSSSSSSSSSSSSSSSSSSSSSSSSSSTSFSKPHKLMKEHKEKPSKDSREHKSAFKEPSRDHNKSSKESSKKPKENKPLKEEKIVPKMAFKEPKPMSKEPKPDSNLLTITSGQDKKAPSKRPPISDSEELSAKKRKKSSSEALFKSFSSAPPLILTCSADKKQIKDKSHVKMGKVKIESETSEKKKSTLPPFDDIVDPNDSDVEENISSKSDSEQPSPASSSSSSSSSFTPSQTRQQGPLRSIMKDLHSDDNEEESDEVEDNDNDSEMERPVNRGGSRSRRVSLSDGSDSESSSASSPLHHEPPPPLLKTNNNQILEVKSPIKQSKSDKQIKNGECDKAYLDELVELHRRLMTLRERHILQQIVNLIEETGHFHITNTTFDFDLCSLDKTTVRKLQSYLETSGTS
# The depositor's hits bear a star; ? = inconclusive; / = not tested or not shown; ! = not confirmed by another sample.
SMILES,MITF TRPM1 HTS,Wnt act,esBAF inh,Ecoli rRNA inh,MLL AF4-AF9 inh
CCc1noc(C)c1C(=O)NCCc1ccccc1,46.0,34.1*,/,8.6,0.3
COc1ccc(NC(=O)c2ccccc2O)c(OC)c1,57.5,18.8,52.7*,-32.2,6.2
COc1ccc(NC(=O)c2ccccc2SC)c(OC)c1,11.3,5.5,/,-3.7,-3.1
Cc1c(OCC(F)(F)F)ccnc1CS(=O)c1nc2ccccc2[nH]1 (stereo not given),43.6,10.2,47.7*!,-7.4,-5.2
CCC(C)(C)C(=O)Nc1cc([N+](=O)[O-])ccc1Cl,-12.2,-1.9,/,/,-5.0
O=C(NC1CCCCCC1)C1CCN(c2nc3ccccc3o2)CC1,-12.9,/,0.4,/,/
O=S(=O)(Nc1ccc(O)c(Sc2nc3ccccc3s2)c1)c1ccc(Cl)cc1,-5.3,-0.6,/,/,/
[O-][n+]1ccc(C2CC2)cc1,/,38.6*,4.1,/,/
O=C1Nc2cc(C(=O)N3CCN(Cc4ccccc4)CC3)ccc2SC1N1CCOCC1 (stereo not given),-7.2,/,5.9,/,/
O=C(c1cc(-c2ccc(Br)cc2)on1)N1CCOCC1,27.9,15.9,-8.6,4.1,0.1
CCNc1ccc(S(N)(=O)=O)cc1[N+](=O)[O-],2.6,-1.5,/,/,/
Clc1ccc(CSc2ncn[nH]2)cc1,-3.8,/,3.7,7.7,/
O=C(N/N=C/c1ccc2nccnc2c1)c1ccccc1O,/,37.6*,/,4.2,-2.6
Cc1ccccc1-c1noc(-c2cccs2)n1,/,18.5,54.2*,-3.3,-3.5
CCOc1ccc(S(=O)(=O)Nc2cccc(-c3ccc(N4CCCCCC4)nn3)c2)cc1,36.3,5.1,33.9,-3.6,-3.7
C[C@@H]1CN([C@H](C)CO)C(=O)c2cccc(NC(=O)c3ccncc3)c2O[C@@H]1CN(C)Cc1ccc(Oc2ccccc2)cc1,/,/,-0.3,-5.2,25.0*
O=C(NCc1ccccc1)c1nc2ccccc2s1,9.7,0.5,38.1,-29.7*,0.2
COc1ccccc1NC(=O)CNC(=O)c1ccccc1,-3.0,/,5.1,/,/
O=c1[nH]cnc2c1c(-c1ccccc1)cn2-c1ccccc1,16.4,1.7,-6.8,-30.5*,-2.6
CCN(C[C@H]1N[C@H](CO)[C@@H]1c1ccc(-c2ccc(F)cc2)cc1)C(=O)COC,/,/,0.3,-1.0,2.4
CC1=C(C(=O)OC2CCCC2)C(c2coc3ccccc3c2=O)C2=C(CC(C)(C)CC2=O)N1 (stereo not given),-3.2,1.8,1.4,-21.7*,4.3
CC(=NNc1nc2ccccc2o1)c1cc2ccccc2cn1,-58.2,-19.0,/,-21.8*,0.2
CCOc1ccc(NCc2cccn2-c2nnc(N3CCC(C(=O)NCCCN4CC(C)CC(C)C4)CC3)s2)cc1 (stereo not given),-89.8,1.8,-86.4,-18.4,39.9*
Cc1ccc(-c2ccc3c(c2)O[C@@H](CN(C)Cc2cccc(C(=O)O)c2)[C@@H](C)CN([C@H](C)CO)S3(=O)=O)cc1,/,/,-7.5,-4.6,0.4
Cc1nn(-c2ccccc2)c(C)c1-c1cc(C(=O)N/N=C/c2ccc(O)cc2)[nH]n1,-1.9,3.5,/,-24.4*,6.2
SMILES,MITF TRPM1 HTS,Wnt act,esBAF inh,Ecoli rRNA inh,MLL AF4-AF9 inh
O=C(c1cnccn1)N1C[C@@H]2[C@H](c3ccccc31)[C@H](CO)N2Cc1ccc2c(c1)OCO2,/,/,-1.7,6.4,-9.7
CCOc1cc(NC(=O)Nc2ccc(F)cc2)c(OCC)cc1NC(=O)CC,-13.6,-2.2,-6.2,-38.4*,0.5
Cc1ccc(S(=O)(=O)c2cc(N3CCOCC3)nc(-c3ccccc3)n2)cc1,22.2,/,/,/,/
Cc1ccc(-c2cc(C(=O)N3CCN(c4ccccc4O)CC3)c3ccccc3n2)cc1,34.7,15.8,55.2*,-1.9,-0.8
CCN1CCSc2ccc(C(=O)NCc3ccccc3F)cc21,1.6,-0.5,-1.7,2.1,25.4*
CCN(CC)C(=O)CSc1nc2ccsc2c(=O)n1CCCC(=O)NCCc1ccc(S(N)(=O)=O)cc1,-7.7,2.0,/,5.2,-0.2
CCc1ccc(/C=C2\SC(=S)N(CCCC(=O)NCCCN3CCOCC3)C2=O)cc1,/,-4.6,-81.1,-27.0*,4.4
COc1cccc(S(=O)(=O)N2CCCCN3[C@H](CO)[C@H](c4ccc(C5=CCCCC5)cc4)[C@H]3C2)c1,/,/,-5.5,-31.6*,/
CCOC1=C2CN(S(=O)(=O)c3ccc(C)cc3)CC[C@@H]2N(S(=O)(=O)c2ccc(C)cc2)[C@H](c2ccccc2)C1,/,-0.4,1.0,7.9,0.6
CS(=O)(=O)N(CC(=O)NCc1ccc2c(c1)OCO2)C1CCCCC1,-1.8,-6.2,-7.4,6.2,0.3
S=C(NCCc1ccccc1)NCCc1ccccc1,23.0,/,/,/,/
CN(C)c1cccc2c1c(NC(=O)Nc1ccccc1)nn2C,/,1.6,-2.9,-17.9*,-0.7
CC(=O)n1nc(-c2ccc(C)cc2)nc1NCc1ccco1,104.6*,11.0,/,1.7,1.1
CC(C)Sc1nnc(Nc2ccccc2)s1,77.3,-2.7,43.0*,/,/
COCC(=O)Nc1ccc2c(c1)C(=O)N(C)[C@@H]1CC[C@@H](CC(=O)NCC(F)(F)F)O[C@@H]1CO2,/,/,-2.5,2.4,-0.1
O=C(CCCCCCC(=O)Nc1ccccc1)NO,-84.2,245.5*,-43.4,2.6,-0.8
O=C(Oc1cccnc1)c1ccco1,9.9,-3.0,3.2,/,/
CCCOc1ccc(-c2nc(N3CCN(CC)CC3)c3ccccc3n2)cc1,22.2,0.1,-12.9,-7.3,2.2
COc1cccc(-c2cnc3c(c2)C(=O)N([C@H](C)CO)C[C@H](C)[C@H](CN(C)CC2CCCC2)O3)c1,/,/,1.2,7.4,-1.2
CC(C)NC(=O)C1C(c2ccc(C(F)(F)F)cc2)=Nc2ccccc2N1C(=O)c1ccccc1 (stereo not given),/,44.8*,/,0.3,5.1
CN1CCN(C(=O)/C(=C/c2ccc(N(C)C)cc2)NC(=O)c2ccccc2)CC1,-5.0,-1.1,-3.7,4.2,2.6
Cc1ccnc(Nc2nc(-c3ccc(Cl)cc3)cs2)c1,13.0,5.9,66.9*,9.7,-6.5
Cc1oc(-c2cccc(Cl)c2)nc1CN(C)C1CCOC1 (stereo not given),1.1,13.3,/,7.2,4.2
O=C(Nc1ccccc1)c1ccc(S(=O)(=O)NCC2CCCO2)cc1 (stereo not given),-5.2,/,9.6,/,/
O=C(NC[C@@H]1CC[C@@H]2[C@@H](CN2S(=O)(=O)c2ccccc2[N+](=O)[O-])O1)c1cnccn1,/,/,/,/,1.2
COC(=O)c1c2oc(c1C(=O)OC)C(=O)N[C@@H](Cc1ccccc1)Cn1cc(nn1)CNC(=O)[C@H](Cc1ccccc1)NC(=O)N[C@@H](CO)CC2,/,/,/,/,4.5
COc1cccc(C(C(=O)NC(C)(C)C)N(C(=O)CCC(=O)Nc2cc(C)on2)C(C)C)c1OC (stereo not given),/,/,10.6,/,/
COc1ccc(N2CCN(C(=O)c3ccc(C)cc3)CC2)c([N+](=O)[O-])c1,-8.0,2.3,/,/,/
COc1cccc2c1OC1(CCN(C(C)C)CC1)N1N=C(c3cccnc3)CC21 (stereo not given),/,34.1*,/,-1.5,3.6
CC(=O)c1ccc(OCc2cc(C(=O)N3CCN(c4ccccc4)CC3C)no2)cc1 (stereo not given),73.0,28.2,110.5*,6.9,2.1

# Screens from PubChem BioAssay.
